Hit rate of the full screen: of about 310,000 compounds, about 14,000 (4.5%) showed an effect of 50% or more. Effects have a minus sign here. The list comes from a sample in which strong results are over-represented; it also holds similar structures and randomly drawn compounds.
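Also: peak tail current of the secondary pulse compared with the same well before compound.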

human ether-à-go-go-related gene (hERG) potassium channel, sequence (Q12809 whole entry, looked up): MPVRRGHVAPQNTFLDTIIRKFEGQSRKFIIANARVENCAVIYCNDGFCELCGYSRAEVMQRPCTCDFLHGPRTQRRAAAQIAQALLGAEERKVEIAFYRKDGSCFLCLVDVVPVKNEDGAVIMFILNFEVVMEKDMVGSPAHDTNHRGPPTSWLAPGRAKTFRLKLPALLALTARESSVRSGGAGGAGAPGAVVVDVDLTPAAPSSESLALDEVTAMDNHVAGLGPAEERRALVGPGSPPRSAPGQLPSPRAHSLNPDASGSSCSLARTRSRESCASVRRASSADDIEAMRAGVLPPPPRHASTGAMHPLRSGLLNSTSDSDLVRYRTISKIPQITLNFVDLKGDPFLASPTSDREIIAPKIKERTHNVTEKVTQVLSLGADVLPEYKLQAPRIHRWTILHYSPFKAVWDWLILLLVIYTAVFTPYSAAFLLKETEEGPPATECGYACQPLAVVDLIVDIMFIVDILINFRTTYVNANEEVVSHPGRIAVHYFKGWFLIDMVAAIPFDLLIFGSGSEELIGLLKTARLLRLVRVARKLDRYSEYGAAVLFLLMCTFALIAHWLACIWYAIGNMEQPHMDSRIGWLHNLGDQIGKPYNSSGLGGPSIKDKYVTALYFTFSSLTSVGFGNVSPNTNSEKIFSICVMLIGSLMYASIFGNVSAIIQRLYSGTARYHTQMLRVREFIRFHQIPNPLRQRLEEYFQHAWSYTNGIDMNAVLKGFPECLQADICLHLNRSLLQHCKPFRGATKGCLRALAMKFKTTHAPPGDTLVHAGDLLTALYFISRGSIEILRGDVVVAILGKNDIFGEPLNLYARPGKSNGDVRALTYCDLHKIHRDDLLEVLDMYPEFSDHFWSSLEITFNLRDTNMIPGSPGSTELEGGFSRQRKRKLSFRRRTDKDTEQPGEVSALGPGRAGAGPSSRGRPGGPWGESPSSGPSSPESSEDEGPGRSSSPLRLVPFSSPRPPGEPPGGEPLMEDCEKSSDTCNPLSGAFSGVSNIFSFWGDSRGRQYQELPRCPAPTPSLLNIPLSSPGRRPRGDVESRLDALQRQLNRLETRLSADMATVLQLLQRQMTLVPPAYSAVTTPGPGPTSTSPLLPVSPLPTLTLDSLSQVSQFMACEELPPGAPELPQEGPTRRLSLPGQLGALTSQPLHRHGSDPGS

This assay addresses human ether-à-go-go-related gene (hERG) potassium channel (human, UniProt Q12809). Briefly: primary screen, population patch clamp on CHO cells stably expressing hERG; higher = less effect of the substance.
Turning to `CN(C)c1ccc(C(=O)c2ccc(N(C)C)c(N)c2)cc1N`, the “hERG current change (%, negative = inhibition) at 10uM” value is -3.79%.

As for `c1ccc(CN2CCN(c3ncccn3)CC2)cc1`, the “hERG current change (%, negative = inhibition) at 10uM” value is 11.6%.

With `COc1ccc(CNC(=O)C2CCCN(S(=O)(=O)c3ccc(-n4cnnn4)cc3)C2)cc1` (stereo not drawn), the “hERG current change (%, negative = inhibition) at 10uM” value is reported as -8.97%.

On to `Cc1cccc(OCC(=O)Nc2ccc(C(=O)NCc3cccnc3)cc2)c1`, for which the “hERG current change (%, negative = inhibition) at 10uM” value came out at -0.608%.

`NC(=O)C1CCN(C(=O)c2ccc(OCC(=O)Nc3cccc(C(F)(F)F)c3)cc2)CC1`: the “hERG current change (%, negative = inhibition) at 10uM” value is 1.96%.

For `CC1CCCCN1C(=O)CSc1nnc(-c2ccco2)n1C` (stereo not drawn), the “hERG current change (%, negative = inhibition) at 10uM” value amounted to 4.88%.

With `Cc1ccc(-n2cc(CNC(C)Cc3cnccn3)c(-c3cccc(C)c3)n2)cc1` (stereo not drawn), the “hERG current change (%, negative = inhibition) at 10uM” value is recorded as -73.8%.

Turning to `O=C(CN1CCN(Cc2ccccc2Cl)CC1)N=Nc1c(O)[nH]c2ccccc12`, the “hERG current change (%, negative = inhibition) at 10uM” value is -61.3%.

Take `Cc1ccc(N(Cc2ccccc2)C(=O)c2ccc(F)c(S(=O)(=O)N3CCOCC3)c2)cc1`: the “hERG current change (%, negative = inhibition) at 10uM” value is reported as -82.7%.

`Oc1ccc(/C=N/NC2=NCCCCC2)cc1`: the “hERG current change (%, negative = inhibition) at 10uM” value is -16.2%.

On to `Cc1ccc(N2C(=O)C3C(C2=O)C(C(=O)c2ccc(Cl)cc2)N2CCCC32)cc1` (stereo not drawn), for which the “hERG current change (%, negative = inhibition) at 10uM” value came to 2.31%.

As for `COCCSc1ccccc1C(=O)Nc1ccc2c(c1)OCCO2`, the “hERG current change (%, negative = inhibition) at 10uM” value stood at 5.7%.

Consider `COc1ccc(N(CC(=O)Nc2cccnc2)S(=O)(=O)c2ccc(C)cc2)cc1Cl`, for which the “hERG current change (%, negative = inhibition) at 10uM” value is on record as -16.9%.

`Cc1ccccc1N(C(=O)CNC(=O)c1ccco1)C(C(=O)NC1CCCCC1)c1cccnc1` (stereo not drawn): the “hERG current change (%, negative = inhibition) at 10uM” value was 14.3%.

In the case of `COc1cccc(-c2cccc(NC(=O)C3CCN(Cc4ccc(C)o4)CC3)c2)c1`, the “hERG current change (%, negative = inhibition) at 10uM” value is recorded as -39.4%.

Turning to `O=C1CCC(C(=O)N2CCCC2)CN1CCc1cccc(F)c1` (stereo not drawn), the “hERG current change (%, negative = inhibition) at 10uM” value is on record as 4.37%.

Regarding `[O-]c1ccccc1-[n+]1c(-c2ccccc2)cc(-c2ccccc2)cc1-c1ccccc1`, the “hERG current change (%, negative = inhibition) at 10uM” value was -71.1%.

Take `OCC(O)/C=N/Nc1nc2ccccc2s1` (stereo not drawn): the “hERG current change (%, negative = inhibition) at 10uM” value is 14%.

For `COC(=O)c1cc(S(=O)(=O)NCC2CCN(Cc3cccc(Cl)c3)CC2)c[nH]1`, the “hERG current change (%, negative = inhibition) at 10uM” value amounted to -41.9%.

Regarding `O=C(NCc1ccccc1Cl)C1CCN(S(=O)(=O)c2ccc(F)cc2)CC1`, the “hERG current change (%, negative = inhibition) at 10uM” value is given as -45.6%.

With `COCC(C)OC(=O)c1c(N)n(Cc2ccco2)c2nc3ccccc3nc12` (stereo not drawn), the “hERG current change (%, negative = inhibition) at 10uM” value is -55.7%.

In the case of `COc1ccc(CN2CCCC(C(=O)c3cccc(Cl)c3)C2)cc1` (stereo not drawn), the “hERG current change (%, negative = inhibition) at 10uM” value is listed as -57.4%.

Turning to `COCCNC(=O)C(c1ccc(F)cc1)N(C(=O)CCC(=O)Nc1ccccn1)c1cccc(C)c1` (stereo not drawn), the “hERG current change (%, negative = inhibition) at 10uM” value came to 16.2%.

Turning to `CCc1ccc(OCC(=O)NNC(=O)c2cnccn2)c(Br)c1`, the “hERG current change (%, negative = inhibition) at 10uM” value is recorded as -5.95%.

In the case of `COc1ccc(OC)c(C2C(C(=O)c3cc4ccccc4o3)=C(O)C(=O)N2c2cc(C)on2)c1` (stereo not drawn), the “hERG current change (%, negative = inhibition) at 10uM” value was 2.7%.

As to `C=CCN1C(=O)/C(=C/c2ccc(Br)s2)C(=O)NC1=S`, the “hERG current change (%, negative = inhibition) at 10uM” value is listed as 6.73%.

`CCn1cc(C(=O)N2CCN(c3cccc(C)c3C)CC2)c(=O)c2ccc(C)nc21`: the “hERG current change (%, negative = inhibition) at 10uM” value amounted to -12.9%.

Regarding `CN(C)C(CNC(=O)c1cc(S(=O)(=O)N(C)c2ccc(F)cc2)ccc1Cl)c1ccco1` (stereo not drawn), the “hERG current change (%, negative = inhibition) at 10uM” value is recorded as -28.3%.

As for `O=C(NCC(=O)N1CCN(c2ccccn2)CC1)c1ccc(Br)o1`, the “hERG current change (%, negative = inhibition) at 10uM” value is -15.3%.

In the case of `O=C(CCCN1C(=O)c2ccccc2C1=O)Nc1cccc(S(=O)(=O)NC2=NCCC2)c1`, the “hERG current change (%, negative = inhibition) at 10uM” value is 13.5%.

On to `COc1ccc(-c2nn(CCC(=O)O)cc2/C=C/C(=O)O)cc1[N+](=O)[O-]`, for which the “hERG current change (%, negative = inhibition) at 10uM” value is 5.53%.

As for `CCOc1ccc(-c2cc(C(=O)N/N=C/c3ccc(O)cc3)c3ccccc3n2)cc1`, the “hERG current change (%, negative = inhibition) at 10uM” value is given as 4.93%.

`CCOc1ccccc1Nc1nc(N)nc(CN2CCCCC2C)n1` (stereo not drawn): the “hERG current change (%, negative = inhibition) at 10uM” value is recorded as -50%.
